This passage reports growth results from PubChem BioAssay (NCI).

The panel holds about 83,000 compounds, 20% with a hit somewhere; the sample as a whole holds those more often.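 Results are percent growth after 48 hours of single-concentration exposure. 100 means growth as in untreated cells, lower positive values show inhibition; negative values down to -100 show cell death.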 A number with no mark means an inactive call. Activity calls are given as the source filed them. Rule for the calls: active = growth percent below 10; inactive = the rest.

In the experiment the test system is SNB-19 CNS. Description: NCI-60 one-dose screen, 48 h (100 = growth as untreated, 0 = no growth, -100 = all killed). Conditions: 10 µM.
`Cc1c[nH]c(=O)n(Cc2nnc(CCC(=O)c3nc4ccccc4[nH]3)o2)c1=O`: the growth is 33.2%. The result for `O=C(CCn1cnc2c(cc(-c3ccccc3)n2-c2ccccc2)c1=O)Nc1ccc(F)cc1` reads 72.9%. The result for `CN(C)CCOc1cccc(NC2=C(Cl)C(=O)C(Nc3cccc(OCCN(C)C)c3)=C(Cl)C2=O)c1` reads 6.1% (active). The same measure for `CN1CCN(CCC(=O)Nc2cccc(-n3cc(-c4ccncc4)c(-c4ccc(Cl)c(O)c4)n3)c2)CC1`: 55%; for `CC(=O)Nc1ccc(CC[C@H]2CCC/C=C/[C@@H]3C[C@H](O)C[C@H]3[C@H](O)/C=C/C(=O)O2)cc1`: 25.9%; for `CN(C)CCN(Cc1ccccc1)c1ccc2ccccc2n1`: 95.6%. In the case of `C/C(=N\O)c1ccc(NC(=O)CSc2nnc(-c3ccccc3)n2-c2ccccc2)cc1`, the growth was 97.2%. Regarding `CCC(CC)n1c(C)cc(=O)n1C(CC)CC`, the growth is 96%. The result for `CC[C@@H](C(=O)[C@H](C)[C@H](O)[C@@H](C)[C@H]1O[C@H]([C@@H](CC)C(=O)O)CC[C@H]1C)C1O[C@]2(C=C[C@@H](O)[C@]3(CC[C@@](C)([C@H]4CC[C@](O)(CC)[C@H](C)O4)O3)O2)[C@H](C)C[C@@H]1C` (some centres undefined) reads -13.3% (active); that for `O=C(O)c1cc([N+](=O)[O-])ccc1Oc1ccccc1`, 98.4%; that for `O=[N+]([O-])c1cccc(/C=N/NC(=S)NC23CC4CC(CC(C4)C2)C3)c1`, 80.6%. The same measure for `COc1cc(C(=O)n2nc(-c3cc(OC)c(OC)c(OC)c3)nc2N)cc(OC)c1OC`: 102%. As for `COc1ccc(-c2n[nH]nc2-c2cc(OC)c(OC)c(OC)c2)cc1`, the growth is 58.3%. The same measure for `C=CCN(CC=C)C(=O)[C@H](CC)[C@@H]1CC[C@@H](C)[C@@H]([C@H](C)[C@@H](O)[C@@H](C)C(=O)[C@H](CC)C2O[C@]3(C=C[C@@H](O)[C@]4(CC[C@@](C)([C@H]5CC[C@](O)(CC)[C@H](C)O5)O4)O3)[C@H](C)C[C@@H]2C)O1` (some centres undefined): 14.2%.

In the case of `O=C(Nc1cccc2c1CCCC2)c1cc2ccccc2cc1O`, the growth was 30.1%.

On to `O=C1/C=C/[C@@H](O)[C@@H]2C[C@@H](O)C[C@H]2/C=C/CCC[C@H](CCc2ccc(NC(=S)Nc3ccc4c(c3)C(=O)OC43c4ccc(O)cc4Oc4cc(O)ccc43)cc2)O1`, for which the growth is 34.1%. The result for `COc1cc(/C=C/c2cc(/C=C/c3ccc(O)c(OC)c3)nc(N)n2)ccc1O` reads 23.2%; that for `CC(=O)Oc1cc(OC(C)=O)c2ccccc2c1OC(C)=O`, 93.8%; that for `CCOc1ccccc1/C=N\N=C\c1ccccc1O`, 97.8%.
